Measured values reported in PubChem BioAssay AID1159580 (chemical genetic matrix, 2015).
Screen size: about 5,500 compounds; about 2,000 (36%) were called active. Another 18% or so got no clear call; they are omitted. Rule as the data show it: active = normalized growth mostly below about 0.91 (no sharp cut-off); inconclusive = no clear call, values can overlap the other calls; inactive = mostly above about 0.92. The list shows a part of the results.

Assay: chemical genetic growth profiling, strain panel (AID 1159580);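 also: tested at 20 µM; growth read once vehicle control cultures reached saturation at 30 °C; 1 = growth at the plate median or of vehicle wells; lower values mean less growth of the strain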
Settings: S. cerevisiae deletion strains, growth OD
[1] = locus YAL021C, strain ccr4, active compounds read low
[2] = locus YAL026C, strain drs2, active compounds read low
[3] = locus YAL030W, strain snc1, active compounds read low
[4] = locus YBL061C, strain skt5, active compounds read low
[5] = locus YBR009C, strain hhf1, active compounds read low
[6] = locus YBR023C, strain chs3, active compounds read low
[7] = locus YBR171W, strain sec66, active compounds read low
[8] = locus YBR231C, strain swc5, active compounds read low
[9] = locus YBR279W, strain paf1, active compounds read low
[10] = locus YCL011C, strain gbp2, active compounds read low
[11] = locus YCL016C, strain dcc1, active compounds read low
[12] = locus YCL061C, strain MRC1, active compounds read low
[13] = locus YCL069W, strain vba3, active compounds read low
[14] = locus YCR088W, strain abp1, active compounds read low
[15] = locus YDL005C, strain med2, active compounds read low
[16] = locus YDL040C, strain nat1, active compounds read low
[17] = locus YDR001C, strain nth1, active compounds read low
[18] = locus YDR069C, strain doa4, active compounds read low
[19] = locus YDR137W, strain rgp1, active compounds read low
[20] = locus YDR159W, strain sac3, active compounds read low
[21] = locus YDR297W, strain sur2, active compounds read low
[22] = locus YDR334W, strain swr1, active compounds read low
[23] = locus YDR335W, strain msn5, active compounds read low
[24] = locus YDR392W, strain spt3, active compounds read low
[25] = locus YEL003W, strain gim4, active compounds read low
[26] = locus YEL037C, strain rad23, active compounds read low
[27] = locus YEL061C, strain CIN8 (second series), active compounds read low
[28] = locus YER015W, strain faa2, active compounds read low
[29] = locus YER016W, strain bim1, active compounds read low
[30] = locus YER111C, strain swi4, active compounds read low
[31] = locus YER155C, strain BEM2 (second series), active compounds read low
[32] = locus YFR010W, strain ubp6, active compounds read low
[33] = locus YGL167C, strain pmr1, active compounds read low
[34] = locus YGL173C, strain kem1, active compounds read low
[35] = locus YGL227W, strain vid30, active compounds read low
[36] = locus YGL240W, strain doc1, active compounds read low
[37] = locus YGL253W, strain hxk2, active compounds read low
[38] = locus YHR013C, strain ard1, active compounds read low
[39] = locus YHR027C, strain rpn1, active compounds read low
[40] = locus YHR030C, strain SLT2, active compounds read low
[41] = locus YHR079C, strain IRE1, active compounds read low
[42] = locus YHR142W, strain chs7, active compounds read low
[43] = locus YJL092W, strain hpr5, active compounds read low
[44] = locus YJL095W, strain BCK1 (second series), active compounds read low
[45] = locus YJL095W, strain BCK1, active compounds read low
[46] = locus YJL115W, strain asf1, active compounds read low
[47] = locus YJL129C, strain trk1, active compounds read low
[48] = locus YJL154C, strain vps35, active compounds read low
[49] = locus YJL164C, strain tpk1, active compounds read low
[50] = locus YJL166W, strain qcr8, active compounds read low
[51] = locus YJL187C, strain SWE1, active compounds read low
[52] = locus YJR066W, strain TOR1, active compounds read low
[53] = locus YKL160W, strain elf1, active compounds read low
[54] = locus YKR026C, strain gcn3, active compounds read low
[55] = locus YKR091W, strain srl3, active compounds read low
[56] = locus YLL001W, strain dnm1, active compounds read low
[57] = locus YLL026W, active compounds read low
[58] = locus YLL041C, strain sdh2, active compounds read low
[59] = locus YLR027C, strain aat2, active compounds read low
[60] = locus YLR113W, strain HOG1, active compounds read low
[61] = locus YLR221C, strain rsa3, active compounds read low
[62] = locus YLR258W, strain gsy2, active compounds read low
[63] = locus YLR262C, strain YPT6 (second series), active compounds read low
[64] = locus YLR320W, strain mms22, active compounds read low
[65] = locus YLR342W, strain FKS1, active compounds read low
[66] = locus YLR357W, strain rsc2, active compounds read low
[67] = locus YLR370C, strain arc18, active compounds read low
[68] = locus YLR384C, strain iki3, active compounds read low
[69] = locus YML120C, strain ndi1, active compounds read low
[70] = locus YMR058W, strain fet3, active compounds read low
[71] = locus YMR125W, strain sto1, active compounds read low
[72] = locus YMR129W, active compounds read low
[73] = locus YMR205C, strain PFK2, active compounds read low
[74] = locus YMR231W, strain pep5, active compounds read low
[75] = locus YNL071W, strain lat1, active compounds read low
[76] = locus YNL183C, strain NPR1, active compounds read low
[77] = locus YNL209W, strain ssb2, active compounds read low
[78] = locus YNL248C, strain rpa49, active compounds read low
[79] = locus YNL322C, strain KRE1 (second series), active compounds read low
[80] = locus YNR049C, strain mso1, active compounds read low
[81] = locus YOR001W, strain rrp6, active compounds read low
[82] = locus YOR070C, strain gyp1, active compounds read low
[83] = locus YOR080W, strain dia2, active compounds read low
[84] = locus YOR083W, strain WHI5, active compounds read low
[85] = locus YOR106W, strain vam3, active compounds read low
[86] = locus YOR231W, strain MKK1, active compounds read low
[87] = locus YOR265W, strain rbl2, active compounds read low
[88] = locus YOR270C, strain vph1, active compounds read low
[89] = locus YOR290C, strain snf2, active compounds read low
[90] = locus YPL051W, strain arl3, active compounds read low
[91] = locus YPL078C, strain atp4, active compounds read low
[92] = locus YPL106C, strain sse1, active compounds read low
[93] = locus YPL240C, strain hsp82, active compounds read low
[94] = locus YPL256C, strain CLN2, active compounds read low

Measured: normalized growth

O=c1cc(-c2ccccc2)oc2cc(O)c(O)cc12
active: [2] 0.895 | [5] 0.894 | [18] 0.819 | [49] 0.912 | [50] 0.876 | [63] 0.791 | [77] 0.851 | [85] 0.826 | [88] 0.773
inactive: [1] 0.934 | [3] 0.949 | [4] 0.946 | [6] 0.973 | [7] 0.974 | [8] 0.948 | [9] 0.945 | [10] 0.943 | [11] 0.948 | [12] 0.979 | [13] 0.982 | [14] 0.993 | [15] 0.977 | [16] 0.986 | [17] 0.981 | [19] 0.856 | [20] 0.972 | locus YDR195W, strain ref2 1 | [21] 0.952 | [22] 0.96 | [23] 0.979 | [24] 0.979 | [25] 0.964 | [26] 0.967 | [27] 0.964 | [28] 0.946 | [29] 0.99 | [30] 0.951 | [31] 0.971 | [32] 0.914 | [33] 0.949 | [34] 0.933 | [35] 0.973 | [36] 0.943 | [37] 0.939 | [38] 0.856 | [39] 0.945 | [40] 0.981 | [41] 0.972 | [42] 0.941 | [43] 1 | [44] 0.972 | [45] 0.999 | [46] 0.985 | [47] 0.912 | [48] 0.994 | [51] 0.946 | [52] 0.954 | [53] 0.97 | [54] 0.98 | [55] 0.983 | [56] 0.975 | [57] 1.01 | [58] 0.976 | [59] 0.975 | [60] 0.99 | [61] 0.949 | [62] 0.953 | [64] 0.97 | [65] 0.936 | [66] 0.903 | [67] 0.935 | [68] 0.964 | [69] 0.951 | [70] 0.956 | [71] 1.02 | [72] 0.972 | [73] 0.955 | [74] 0.958 | [75] 0.995 | [76] 0.951 | [78] 1.02 | [79] 0.992 | [80] 0.987 | [81] 0.991 | [82] 0.979 | [83] 0.976 | [84] 0.961 | [86] 0.996 | [87] 0.95 | [89] 0.939 | [90] 0.943 | [91] 0.986 | [92] 0.855 | [93] 0.949 | [94] 0.955

O=c1cc(-c2ccc(O)cc2)oc2cc(O)cc(O)c12
inactive: [1] 0.995 | [2] 0.978 | [3] 0.99 | locus YAL040C, strain CLN3, active compounds read low 0.976 | [4] 1 | [5] 1.01 | [6] 0.993 | [7] 0.997 | [8] 1 | [9] 0.994 | [10] 0.999 | [11] 0.998 | [12] 1.01 | [13] 0.989 | [14] 0.987 | [15] 0.995 | [16] 0.99 | [17] 0.981 | [18] 0.966 | [19] 1.04 | [20] 0.975 | locus YDR195W, strain ref2 0.955 | [21] 0.993 | [22] 0.98 | [23] 0.996 | locus YDR363W, strain ESC2, active compounds read low 0.998 | [24] 0.922 | [25] 0.997 | [26] 0.981 | [27] 0.985 | locus YER002W, strain NOP16, active compounds read low 0.987 | [28] 0.986 | [29] 0.98 | [30] 0.989 | [31] 0.975 | [32] 0.966 | [33] 0.974 | [34] 1 | [35] 0.989 | [36] 1 | [37] 0.973 | locus YGR229C, strain SMI1, active compounds read low 1.01 | [38] 1.01 | [39] 0.997 | [40] 1.02 | [41] 0.996 | [42] 0.98 | [43] 0.988 | [44] 0.996 | [45] 1.02 | [46] 0.978 | [47] 0.995 | [48] 0.977 | [49] 1.03 | [50] 1.01 | [51] 0.998 | [52] 0.954 | [53] 1.01 | [54] 0.972 | [55] 0.985 | [56] 1.03 | [57] 0.993 | [58] 0.997 | [59] 0.998 | [60] 0.95 | [61] 0.992 | [62] 1 | [63] 1.05 | [64] 1.01 | [65] 0.993 | [66] 0.918 | [67] 0.981 | [68] 0.98 | [69] 0.984 | [70] 0.97 | [71] 0.973 | [72] 0.989 | [73] 1.03 | [74] 0.996 | [75] 0.993 | locus YNL175C, strain NOP13, active compounds read low 1.01 | [76] 0.943 | locus YNL197C, strain WHI3, active compounds read low 0.981 | [77] 0.998 | locus YNL224C, strain SQS1, active compounds read low 0.982 | [78] 0.989 | [79] 0.977 | [80] 0.989 | [81] 1 | [82] 1 | [83] 0.986 | locus YOR083W, strain WHI5 (second series), active compounds read low 0.954 | [84] 1.02 | [85] 0.999 | [86] 1.02 | [87] 0.998 | [88] 0.988 | [89] 0.96 | [90] 0.999 | [91] 1 | [92] 0.955 | [93] 0.995 | [94] 1.01
